The record followed here is ChEMBL document CHEMBL3988442, “University of Dundee, Small-Polar-MMV Screening Library” (2021).

What all share (parameters): scale not given: direction of the effect not stated beside the values
The target of assay [1] is Protein translocase subunit SecA (Escherichia coli (strain K12)) (UniProt P10408). In words: Assay to Identify E. coli SecA ATPase Inhibitors. It is filed as functional. The conditions noted are these: 30 µM.
For assay [2], the target named is T1, Ubiquitin-activating enzyme e1, putative (Leishmania donovani (strain BPK282A1)) (UniProt E9BSI1).
T1 sequence (whole entry): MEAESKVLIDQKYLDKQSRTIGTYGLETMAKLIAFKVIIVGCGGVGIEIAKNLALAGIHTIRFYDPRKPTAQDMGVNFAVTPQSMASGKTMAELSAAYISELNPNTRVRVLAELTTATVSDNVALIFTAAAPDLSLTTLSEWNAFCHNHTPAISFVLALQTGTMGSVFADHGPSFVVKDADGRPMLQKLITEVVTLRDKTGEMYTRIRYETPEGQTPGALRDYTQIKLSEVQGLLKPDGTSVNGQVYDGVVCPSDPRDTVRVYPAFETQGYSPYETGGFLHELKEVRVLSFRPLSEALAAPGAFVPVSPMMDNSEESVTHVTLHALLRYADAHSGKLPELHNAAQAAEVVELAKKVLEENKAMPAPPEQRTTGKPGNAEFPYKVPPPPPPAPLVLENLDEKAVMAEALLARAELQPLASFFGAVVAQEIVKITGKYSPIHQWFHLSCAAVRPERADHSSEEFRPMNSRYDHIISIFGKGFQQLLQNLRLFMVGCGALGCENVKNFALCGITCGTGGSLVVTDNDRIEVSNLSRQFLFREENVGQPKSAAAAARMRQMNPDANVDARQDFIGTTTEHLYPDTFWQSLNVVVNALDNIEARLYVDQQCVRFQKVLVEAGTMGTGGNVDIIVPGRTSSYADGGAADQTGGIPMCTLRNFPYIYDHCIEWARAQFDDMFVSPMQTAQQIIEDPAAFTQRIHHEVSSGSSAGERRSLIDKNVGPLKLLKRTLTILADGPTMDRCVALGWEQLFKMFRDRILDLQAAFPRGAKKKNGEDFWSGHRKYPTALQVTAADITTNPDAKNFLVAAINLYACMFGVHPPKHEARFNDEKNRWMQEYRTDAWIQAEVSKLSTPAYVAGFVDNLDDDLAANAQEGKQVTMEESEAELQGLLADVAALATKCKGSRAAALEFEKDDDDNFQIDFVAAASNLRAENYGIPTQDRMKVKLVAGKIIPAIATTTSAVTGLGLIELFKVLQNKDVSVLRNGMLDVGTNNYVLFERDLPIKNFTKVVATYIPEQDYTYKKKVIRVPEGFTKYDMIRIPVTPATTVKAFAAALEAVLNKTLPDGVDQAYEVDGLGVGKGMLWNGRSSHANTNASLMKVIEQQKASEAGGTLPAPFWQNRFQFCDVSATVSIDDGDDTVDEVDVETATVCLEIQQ
As to the kind of experiment: Leishmania donovani Ubiquitin Activating Enzyme (LdE1). It is filed as functional. The conditions noted are these: 30 µM.

The target of assay [3] is AMP-activated protein kinase, AMPK (Homo sapiens) (UniProt P54646+O43741+P54619+Q9UGJ0+Q9Y478+Q13131+Q9UGI9). As to the kind of experiment: AMP-dependent Kinase enzyme assay. An in vitro enzyme assay that detects ADP turnover that is directly proportional to AMPK activity. This uses naive AMPK that is activated during the assay with MK-8722. It is filed as functional. The conditions noted are these: 30 µM.

Assay [4] addresses Sialic acid-binding Ig-like lectin 9 (Homo sapiens) (UniProt Q9Y336). As to the kind of experiment: Hs-Siglec9 ALPHAscreen SOP 20170721. The conditions noted are these: 10 µM. A general note: In Alpha technology, singlet oxygen from a donor bead excites a nearby acceptor bead.
Assay [5] relates to Trypanosoma cruzi. In words: Trypanosoma cruzi phosphomannomutase and mannose-1-phosphate guanylyltransferase assay. Type of assay: functional. The conditions noted are these: 10 µM.
In assay [6] the target is T2, Arginase-2, mitochondrial (Homo sapiens) (UniProt P78540).
T2 sequence (whole entry): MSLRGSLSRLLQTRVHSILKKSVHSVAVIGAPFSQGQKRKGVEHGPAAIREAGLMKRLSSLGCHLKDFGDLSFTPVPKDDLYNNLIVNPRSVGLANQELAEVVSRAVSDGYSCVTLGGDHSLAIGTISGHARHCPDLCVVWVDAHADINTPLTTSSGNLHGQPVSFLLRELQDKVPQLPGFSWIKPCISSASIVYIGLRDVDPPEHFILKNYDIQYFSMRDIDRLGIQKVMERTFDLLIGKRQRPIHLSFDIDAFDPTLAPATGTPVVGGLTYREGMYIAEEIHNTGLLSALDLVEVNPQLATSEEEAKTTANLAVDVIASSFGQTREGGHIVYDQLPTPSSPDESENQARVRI
In words: in vitro enzyme assay to detect the production of urea directly proportional to the activity of Arginase II. Note: in the data most compounds retested in dose-response had high values. The conditions noted are these: 33.3 µM. It is filed as functional.

For assay [7], the target named is T3, Proteasome subunit beta (Trypanosoma cruzi) (UniProt O96673).
T3 sequence (whole entry): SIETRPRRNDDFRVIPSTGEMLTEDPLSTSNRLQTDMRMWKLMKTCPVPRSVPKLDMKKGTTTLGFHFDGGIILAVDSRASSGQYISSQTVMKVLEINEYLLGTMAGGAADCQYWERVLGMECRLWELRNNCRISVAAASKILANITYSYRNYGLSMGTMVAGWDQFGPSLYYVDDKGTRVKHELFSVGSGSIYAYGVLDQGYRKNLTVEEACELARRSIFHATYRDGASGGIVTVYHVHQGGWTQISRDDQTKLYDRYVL
In words: Trypanosoma cruzi proteasome chymotrypsin-like activity (TcProtChymo) assay. Note: in the data most compounds retested in dose-response had high values. Type of assay: functional. The conditions noted are these: 9.37 µM.

The species entered for assay [8] is Homo sapiens. In words: To identify inhibition of the IFN signalling (Jak-Stat) pathway via expression of an eGFP reporter gene under the control of an IFN-stimulated response element (ISRE) containing MxA promoter. Type of assay: functional. The conditions noted are these: 30 µM. On the technique in general: Reporter assays use an easily measured gene product as a stand-in for the process of interest.

For assay [9], the target named is T4, Tyrosyl-tRNA synthetase, putative (Trypanosoma cruzi (strain CL Brener)) (UniProt Q4DSP6).
T4 sequence (whole entry): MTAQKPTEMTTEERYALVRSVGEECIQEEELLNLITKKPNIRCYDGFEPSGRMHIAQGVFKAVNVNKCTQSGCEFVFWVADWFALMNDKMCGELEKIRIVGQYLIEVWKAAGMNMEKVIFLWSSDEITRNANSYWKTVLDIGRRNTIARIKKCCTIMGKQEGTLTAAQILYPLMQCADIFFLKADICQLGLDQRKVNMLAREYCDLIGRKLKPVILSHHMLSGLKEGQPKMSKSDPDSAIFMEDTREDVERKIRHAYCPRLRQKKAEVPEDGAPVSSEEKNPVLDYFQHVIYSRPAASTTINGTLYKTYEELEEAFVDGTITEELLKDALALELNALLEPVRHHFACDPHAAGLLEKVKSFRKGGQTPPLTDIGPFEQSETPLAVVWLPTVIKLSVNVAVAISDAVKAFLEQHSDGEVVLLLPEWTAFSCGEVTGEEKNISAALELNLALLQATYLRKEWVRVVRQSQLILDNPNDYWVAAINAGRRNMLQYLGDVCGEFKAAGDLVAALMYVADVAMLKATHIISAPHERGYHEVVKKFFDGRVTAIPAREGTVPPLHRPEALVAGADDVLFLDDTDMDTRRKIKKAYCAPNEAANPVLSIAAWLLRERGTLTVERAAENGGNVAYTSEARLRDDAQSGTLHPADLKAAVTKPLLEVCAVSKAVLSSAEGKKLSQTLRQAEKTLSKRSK
As to the kind of experiment: Trypanosoma cruzi tyrosyl tRNA synthetase (TcYRS) _High Tyrosine SOP. Note: in the data most compounds retested in dose-response had high values. The conditions noted are these: 30 µM. Type of assay: functional.

The target of assay [10] is T4, Tyrosyl-tRNA synthetase, putative (Trypanosoma cruzi (strain CL Brener)). As to the kind of experiment: Trypanosoma cruzi tyrosyl tRNA synthetase (TcYRS) SOP. Type of assay: functional. The conditions noted are these: 30 µM.
Assay [11] has as its target Chromo domain-containing protein 1 (Saccharomyces cerevisiae (strain ATCC 204508 / S288c) (Baker's yeast)) (UniProt P32657). In words: ScCHD-1 Enzyme Inhibition Assay. Note: in the data most compounds retested in dose-response had high values. It is filed as functional. The conditions noted are these: 30 µM.

For some of these results: Potency and affinity values are given separately.

Sialic acid-binding Ig-like lectin 9 (Homo sapiens), sequence (Q9Y336 whole entry): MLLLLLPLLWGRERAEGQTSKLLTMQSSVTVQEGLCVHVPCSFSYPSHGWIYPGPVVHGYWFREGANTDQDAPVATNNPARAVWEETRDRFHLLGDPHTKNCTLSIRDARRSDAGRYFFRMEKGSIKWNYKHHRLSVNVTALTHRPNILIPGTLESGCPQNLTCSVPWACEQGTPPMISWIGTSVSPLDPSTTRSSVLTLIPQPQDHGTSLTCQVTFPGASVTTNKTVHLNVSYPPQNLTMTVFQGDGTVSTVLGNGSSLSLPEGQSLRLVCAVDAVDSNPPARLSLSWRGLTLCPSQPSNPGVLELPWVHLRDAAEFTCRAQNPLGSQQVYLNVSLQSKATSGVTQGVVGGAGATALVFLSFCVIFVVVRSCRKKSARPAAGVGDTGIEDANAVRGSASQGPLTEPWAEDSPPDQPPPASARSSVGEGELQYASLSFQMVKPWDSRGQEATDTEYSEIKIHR
Protein translocase subunit SecA (Escherichia coli (strain K12)), sequence (P10408 whole entry): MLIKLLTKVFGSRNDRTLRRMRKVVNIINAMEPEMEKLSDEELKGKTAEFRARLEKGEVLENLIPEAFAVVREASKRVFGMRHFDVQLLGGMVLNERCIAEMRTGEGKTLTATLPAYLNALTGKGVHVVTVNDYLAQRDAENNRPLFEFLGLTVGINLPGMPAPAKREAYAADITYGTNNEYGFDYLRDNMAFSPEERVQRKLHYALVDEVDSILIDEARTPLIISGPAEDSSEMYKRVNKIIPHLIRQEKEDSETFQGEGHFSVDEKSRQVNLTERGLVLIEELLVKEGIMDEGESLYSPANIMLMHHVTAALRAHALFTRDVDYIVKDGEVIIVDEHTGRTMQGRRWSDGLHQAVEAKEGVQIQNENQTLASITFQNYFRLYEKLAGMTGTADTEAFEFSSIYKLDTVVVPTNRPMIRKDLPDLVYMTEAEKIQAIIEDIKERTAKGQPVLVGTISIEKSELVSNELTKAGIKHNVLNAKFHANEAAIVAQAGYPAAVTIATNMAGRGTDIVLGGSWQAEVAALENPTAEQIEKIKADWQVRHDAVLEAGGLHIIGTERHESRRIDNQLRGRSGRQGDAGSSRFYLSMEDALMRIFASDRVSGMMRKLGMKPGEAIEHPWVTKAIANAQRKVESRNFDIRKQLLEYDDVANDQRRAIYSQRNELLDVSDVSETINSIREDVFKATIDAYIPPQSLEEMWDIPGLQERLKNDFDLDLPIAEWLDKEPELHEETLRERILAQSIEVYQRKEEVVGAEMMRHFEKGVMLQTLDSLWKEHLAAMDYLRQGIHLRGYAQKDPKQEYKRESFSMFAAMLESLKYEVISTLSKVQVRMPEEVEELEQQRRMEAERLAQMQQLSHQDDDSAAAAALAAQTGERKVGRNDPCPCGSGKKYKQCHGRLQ
Chromo domain-containing protein 1 (Saccharomyces cerevisiae (strain ATCC 204508 / S288c) (Baker's yeast)), sequence (P32657 whole entry, the tested form may be a part): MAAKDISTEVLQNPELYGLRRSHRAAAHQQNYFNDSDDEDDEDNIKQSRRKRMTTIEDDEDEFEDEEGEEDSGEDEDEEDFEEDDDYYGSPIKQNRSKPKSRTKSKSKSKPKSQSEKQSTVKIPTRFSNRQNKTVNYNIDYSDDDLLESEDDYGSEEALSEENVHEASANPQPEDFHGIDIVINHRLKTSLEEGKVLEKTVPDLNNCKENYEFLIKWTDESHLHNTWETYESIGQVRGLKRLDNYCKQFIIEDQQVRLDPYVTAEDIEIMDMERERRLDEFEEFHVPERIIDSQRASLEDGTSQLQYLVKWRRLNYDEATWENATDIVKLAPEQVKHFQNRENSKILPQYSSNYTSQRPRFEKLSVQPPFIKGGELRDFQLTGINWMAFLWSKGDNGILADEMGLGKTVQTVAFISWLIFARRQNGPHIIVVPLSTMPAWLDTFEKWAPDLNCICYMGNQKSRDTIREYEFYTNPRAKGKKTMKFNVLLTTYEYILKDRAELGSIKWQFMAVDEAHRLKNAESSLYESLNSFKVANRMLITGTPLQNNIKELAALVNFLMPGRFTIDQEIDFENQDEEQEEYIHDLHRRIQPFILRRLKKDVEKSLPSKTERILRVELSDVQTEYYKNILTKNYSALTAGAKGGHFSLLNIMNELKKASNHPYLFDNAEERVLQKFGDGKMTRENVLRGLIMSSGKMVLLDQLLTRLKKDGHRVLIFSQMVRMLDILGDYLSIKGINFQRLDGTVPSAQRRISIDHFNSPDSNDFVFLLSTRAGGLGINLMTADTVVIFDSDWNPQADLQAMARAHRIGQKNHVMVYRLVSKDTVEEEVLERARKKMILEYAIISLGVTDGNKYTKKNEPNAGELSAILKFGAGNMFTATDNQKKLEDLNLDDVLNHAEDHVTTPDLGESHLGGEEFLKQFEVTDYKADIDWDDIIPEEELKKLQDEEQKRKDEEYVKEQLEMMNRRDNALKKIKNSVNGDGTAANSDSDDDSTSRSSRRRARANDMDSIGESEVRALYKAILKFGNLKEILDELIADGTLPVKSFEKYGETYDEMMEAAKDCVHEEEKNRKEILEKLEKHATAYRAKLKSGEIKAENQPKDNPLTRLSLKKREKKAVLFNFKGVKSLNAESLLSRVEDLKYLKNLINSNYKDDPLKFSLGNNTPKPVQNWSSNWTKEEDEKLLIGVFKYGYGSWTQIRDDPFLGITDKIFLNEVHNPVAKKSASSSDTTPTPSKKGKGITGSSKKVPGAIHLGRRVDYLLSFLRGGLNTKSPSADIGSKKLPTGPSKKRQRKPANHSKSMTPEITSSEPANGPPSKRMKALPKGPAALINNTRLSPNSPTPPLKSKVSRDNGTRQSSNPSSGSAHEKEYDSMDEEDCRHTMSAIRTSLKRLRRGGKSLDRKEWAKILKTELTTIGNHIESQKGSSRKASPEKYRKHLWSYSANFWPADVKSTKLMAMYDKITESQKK

In the case of `Cc1nn(CCO)c(C)c1CNC1CCc2c(Cl)cccc21` (stereo unspecified), the Percent Effect in assay [1] is -3.63%; in assay [2], 8%; in assay [3], -5.26%; in [4], 16.9%; in assay [5] it was 8.67%; in [6], 46.9%. Also, the Percent Effect in assay [7] was 0.174%; in assay [8], 8.33%; in assay [9] it was 1.64%; in assay [10], 8.64%; in assay [11], -14.3%.
For `CC(C)C1CN(c2ncccn2)CCC(=O)N1Cc1ccc(F)cc1` (stereo unspecified), the Percent Effect in assay [1] was -4.22%; in assay [2], 6.94%; in [3], -1.8%; in [4], -3.12%; in assay [5], -0.291%; in assay [6] it was 4.86%. Besides, the Percent Effect in assay [7] is 7.54%; in [8], 8.83%; in assay [9], 7.37%; in [10] it was 12.8%; in assay [11], -3.01%.
With `CN(CCOc1cccc(CNC(=O)C2CC2)c1)C1CCOCC1`, the Percent Effect is -3.16% in [1]; 0% in assay [2]; 2.77% in assay [3]; -1.13% in assay [4]; 4.44% in assay [5]; 3.33% in assay [6]. Besides, the Percent Effect in assay [7] was -3.45%; in assay [8], -3.27%; in assay [9], -0.529%; in assay [10] it was 2.44%; in assay [11], 0.329%.
Take `CCOC(=O)CCNC(=O)N1CCN(c2nc3ccccc3n2C)CC1`: the Percent Effect is -1.65% in assay [1]; 10.4% in [2]; 1.91% in assay [3]; 4.46% in assay [4]; -5.42% in assay [5]; -266% in assay [6]. The Percent Effect in assay [7] was 12.2%; in assay [8], -4.19%; in [9], 2.12%; in assay [10], 16.7%; in assay [11] it was -7.17%.
Consider `Cc1nc(C)n(CC2CCCN2Cc2nc(-c3cccs3)no2)n1` (stereo unspecified), for which the Percent Effect in assay [1] was -2.92%; in [2], -7.89%; in assay [3] it was 1.44%; in [4], 6.54%; in assay [5], -0.188%; in [6], 2.3%. The Percent Effect in [7] came out at 6.85%; in assay [8], 17.8%; in assay [9] it was 5.39%; in assay [10] it was 12.2%; in assay [11], 1.98%.
With `c1cc2nc(C3CCN(CC4CC4)CC3)nn2cc1N1CCCC1`, the Percent Effect was -0.605% in assay [1]; 11% in assay [2]; -111% in [3]; 9.79% in assay [4]; 0.595% in assay [5]; 0.399% in assay [6]. The Percent Effect in assay [7] was 11.4%; in [8], 7.29%; in assay [9], 13.5%; in assay [10], -1.24%; in [11] it was -6.62%.
As for `COc1ccnc(N2CCN(C(=O)Cc3ccc(C)s3)CC2)n1`, the Percent Effect in assay [1] was -2.28%; in [2] it was -2.6%; in [3], 5.06%; in assay [4] it was 8.15%; in assay [5], 2.84%; in [6] it was -0.632%. For the same compound, the Percent Effect is 13.8% in [7]; -7.95% in [8]; 9.52% in [9]; 25.9% in assay [10]; -9.7% in assay [11].
For `OC(COCc1cccs1)CN1CCC(c2ccn[nH]2)CC1` (stereo unspecified), the Percent Effect in [1] is 0.446%; in [2] it was 15.2%; in assay [3] it was -3.7%; in assay [4] it was -4.14%; in assay [5], -8.03%; in [6] it was 3.42%. In addition, the Percent Effect in assay [7] is 8.6%; in assay [8], 16.3%; in assay [9], -2.46%; in [10], 8.86%; in [11], -3.55%.
With `O=C(NCCCOCC1CC1)Nc1cccnc1N1CCOCC1`, the Percent Effect in assay [1] is -3.08%; in assay [2] it was 2.7%; in [3], -5.79%; in assay [4], 0.4%; in [5], -5.27%; in assay [6], -1.67%. In addition, the Percent Effect in assay [7] was 21.1%; in assay [8], 10.8%; in assay [9], -21.8%; in assay [10], 3.66%; in assay [11], 14.9%.
As to `O=C(Cc1ccsc1)N1CCCC(c2n[nH]c3nccnc23)C1` (stereo unspecified), the Percent Effect was -5.56% in assay [1]; 14.9% in [2]; 11.9% in assay [3]; -1.03% in assay [4]; 4.94% in assay [5]; -1.16% in assay [6]. Further, the Percent Effect was 15.9% in assay [7]; 17.3% in assay [8]; 2.15% in [9]; 9.09% in assay [10]; -4.76% in [11].
Regarding `CCOC(=O)c1c(NC(=O)CN2CCN(C(C)=O)CC2)sc2c1CCC2`, the Percent Effect in assay [1] was -3.66%; in assay [2] it was 7.89%; in [3], 9.52%; in assay [4] it was 4.99%; in assay [5], -0.0974%; in [6], -1.18%. Moreover, the Percent Effect is 7% in [7]; -11.1% in assay [8]; 4.25% in [9]; 13% in assay [10]; -4.6% in assay [11].
